Experimental data as given in PubChem BioAssay (NCI).
This is part of a sample that, as a whole, favours compounds with a hit. Of some 83,000 tested, about 20% had one in any assay.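 96-well plates, one dose, 48 hours. Percent growth reported; active if below 10.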 Calls of active or inactive are those of the source.

Experiments:
Experiment in all cases: NCI-60 one-dose screen, 48 h (100 = growth as untreated, 0 = no growth, -100 = all killed)
Settings in all cases: 10 µM unless noted
[1] = test system: SR leukemia
[2] = test system: RPMI-8226 leukemia
[3] = test system: OVCAR-8 ovarian
[4] = test system: OVCAR-5 ovarian
[5] = test system: OVCAR-4 ovarian
[6] = test system: SK-OV-3 ovarian
[7] = test system: IGROV1 ovarian
[8] = test system: HS 578T breast
[9] = test system: NCI/ADR-RES ovarian
[10] = test system: T-47D breast
[11] = test system: BT-549 breast
[12] = test system: MDA-MB-435 melanoma
[13] = test system: SW-620 colon
[14] = test system: MCF7 breast
[15] = test system: HCT-116 colon
[16] = test system: HCC-2998 colon
[17] = test system: KM12 colon
[18] = test system: OVCAR-3 ovarian

Measured: growth

CCOC(=O)CSCCC#N
inactive: [1] 94.2% | [2] 106% | [3] 96.8% | [4] 85% | [5] 105% | [6] 92.5% | [7] 107% | [8] 107% | [9] 100% | [10] 83.4% | [11] 87.2% | [12] 106% | [13] 100% | [14] 93.6% | [15] 95.2% | [16] 104% | [17] 105%

O=c1[nH]c(=O)c2cc(Cl)cc(Cl)c2[nH]1
inactive: [1] 94.3% | [2] 104% | [3] 101% | [4] 116% | [5] 101% | [6] 118% | [7] 90.6% | [18] 126% | [9] 131% | [10] 111% | [12] 113% | [13] 105% | [15] 98.3% | [17] 106%

Clc1cccc(Cl)c1CSc1nc2ccccc2n2cccc12
inactive: [1] 71.9% | [2] 96.1% | [3] 104% | [4] 106% | [5] 70.4% | [6] 88.6% | [7] 76.4% | [8] 113% | [10] 25.1% | [11] 98.7% | [12] 66.8% | [13] 97% | [14] 17% | [15] 86.9% | [16] 109% | [17] 84.4%

O=C(CC(CC(=O)c1ccccc1)c1ccccn1)c1ccccc1
inactive: [1] 92.9% | [2] 96.8% | [3] 101% | [4] 105% | [5] 105% | [6] 104% | [7] 96.8% | [8] 84.8% | [9] 97.4% | [10] 97.2% | [11] 101% | [13] 101% | [14] 107% | [15] 94% | [16] 97% | [17] 102%

O=C(c1ccc(Cl)cc1)N1CCCCC1
inactive: [1] 96.9% | [2] 102% | [3] 106% | [4] 102% | [5] 113% | [6] 105% | [7] 105% | [8] 23.2% | [9] 102% | [10] 91.5% | [11] 105% | [12] 101% | [13] 99.8% | [14] 92.9% | [15] 99.9% | [16] 107% | [17] 106%

Clc1ccc(/C=C/c2ccccn2)cc1
inactive: [1] 98.2% | [2] 45.5% | [3] 105% | [4] 112% | [5] 62.3% | [6] 104% | [7] 87.2% | [18] 98.4% | [9] 98.8% | [10] 44.1% | [12] 105% | [13] 84.2% | [14] 25.9% | [15] 81.6% | [16] 111% | [17] 89.8%

Cc1cc(C(=O)c2ccccc2)cc(C)c1O
inactive: [1] 55.6% | [2] 81.2% | [3] 101% | [4] 99.5% | [5] 86.8% | [6] 101% | [7] 103% | [18] 109% | [9] 104% | [10] 95.6% | [12] 101% | [13] 97.4% | [14] 93.8% | [15] 84.5% | [16] 102% | [17] 99.6%

Nc1ncc([N+](=O)[O-])cn1
inactive: [1] 104% | [2] 98.6% | [3] 95.8% | [4] 102% | [5] 106% | [6] 106% | [7] 109% | [8] 101% | [9] 105% | [10] 103% | [12] 113% | [13] 104% | [14] 98.1% | [15] 106% | [16] 107% | [17] 101%

CCOC(=O)C(CCC#N)(CCC#N)C(=O)OCC
inactive: [1] 103% | [2] 96.6% | [3] 104% | [4] 97.8% | [5] 96% | [6] 108% | [7] 126% | [8] 95.2% | [9] 105% | [10] 112% | [12] 101% | [13] 100% | [14] 91.4% | [15] 97.3% | [16] 97.6% | [17] 106%

O=C(O)c1ccc([N+](=O)[O-])cc1S(=O)(=O)O
inactive: [1] 110% | [2] 99.5% | [3] 99.5% | [4] 106% | [5] 116% | [6] 103% | [7] 108% | [8] 100% | [9] 104% | [11] 108% | [12] 108% | [13] 105% | [14] 104% | [15] 95.6% | [16] 97.8% | [17] 104%

CNc1ccccc1C(=O)N/N=C/C=C/c1ccccc1
inactive: [2] 25.1% | [4] 47.1% | [5] 85.6% | [7] 23% | [8] 16.5% | [10] 29.5% | [11] 47.3% | [13] 20.2% | [14] 12.2% | [15] 21.6% | [16] 42.2% | [17] 22.2%
active: [1] 2.42% | [3] 6.6% | [6] 7.51% | [9] 3.92% | [12] -43.1%

Cc1ccnc(Nc2nc3ccccc3[nH]2)n1
inactive: [1] 97.1% | [2] 94.1% | [3] 106% | [4] 95.3% | [5] 109% | [6] 101% | [7] 97.6% | [18] 132% | [10] 86.5% | [11] 112% | [12] 107% | [13] 99.3% | [14] 98.8% | [15] 103% | [16] 112% | [17] 118%

COc1ccc2c(c1)Nc1ccccc1S2
inactive: [1] 118% | [2] 95.4% | [3] 102% | [4] 106% | [5] 91.4% | [6] 111% | [7] 103% | [18] 113% | [9] 111% | [10] 95.7% | [12] 112% | [13] 106% | [14] 98.6% | [15] 105% | [16] 108% | [17] 110%

COc1nc(Nc2cccc(C(F)(F)F)c2)nc(OC)n1
inactive: [1] 95% | [2] 94.7% | [3] 96% | [4] 116% | [5] 105% | [6] 97.9% | [7] 93.1% | [8] 98.6% | [10] 92.5% | [11] 91% | [12] 106% | [13] 110% | [15] 97% | [16] 108% | [17] 97.8%

COc1ccc(C2CCCCC2=O)cc1 (stereo unspecified)
inactive: [1] 103% | [2] 107% | [3] 103% | [4] 96.9% | [5] 103% | [6] 103% | [7] 118% | [18] 121% | [10] 100% | [11] 111% | [12] 103% | [13] 104% | [14] 103% | [15] 106% | [16] 107% | [17] 112%

COc1cc(OC)c2cc(C(=O)c3ccc(C#N)cc3)c(=O)oc2c1
inactive: [1] 89.8% | [2] 103% | [3] 97.1% | [4] 89.9% | [5] 96.3% | [6] 100% | [7] 104% | [8] 82.1% | [9] 101% | [10] 88.2% | [11] 87.3% | [12] 94.6% | [13] 106% | [14] 97.1% | [15] 92.1% | [16] 107% | [17] 97.5%

O=Cc1ccc(Cl)c(Cl)c1
inactive: [1] 98% | [2] 105% | [3] 101% | [4] 99.8% | [5] 95.8% | [6] 112% | [7] 83.7% | [18] 116% | [10] 115% | [12] 110% | [13] 118% | [14] 98.4% | [15] 107% | [16] 97.2% | [17] 113%

CC(=O)c1cc(O)ccc1O
inactive: [1] 94.2% | [2] 119% | [3] 95.9% | [4] 99.9% | [5] 108% | [6] 107% | [7] 117% | [8] 110% | [9] 92.8% | [10] 108% | [11] 90.9% | [12] 108% | [13] 114% | [14] 101% | [15] 103% | [16] 98.9% | [17] 116%

c1ccc2c(NCCCN3CCN(CCCNc4c5ccccc5nc5ccccc45)CC3)c3ccccc3nc2c1
active: [1] -3.4% [100 µM] | [2] -9.92% [100 µM] | [3] -37.8% [100 µM] | [4] -31.3% [100 µM] | [5] -48.8% [100 µM] | [6] -28.4% [100 µM] | [7] -31.6% [100 µM] | [8] -19.1% [100 µM] | [10] -7.72% [100 µM] | [11] -61.4% [100 µM] | [12] -88.4% [100 µM] | [13] -22.7% [100 µM] | [14] -56.5% [100 µM] | [15] -49.6% [100 µM] | [16] -76.6% [100 µM] | [17] -14.9% [100 µM]
inactive: [9] 35.7% [100 µM]

CC(C)Sc1ncnc2nc[nH]c12
inactive: [1] 122% | [2] 118% | [3] 107% | [4] 101% | [5] 115% | [18] 120% | [8] 139% | [9] 102% | [10] 100% | [12] 97.4% | [13] 108% | [14] 98.1% | [15] 103% | [16] 108% | [17] 128%
